# TRPM1 prom inh – inhibitors of MITF-dependent TRPM1 promoter reporter, primary screen, cell-based, SK-MEL-5, single point, luciferase; SK-MEL-5 TRPM1 promoter luciferase, 24 h; inhibition, % at 12.5 µM; actives 0.83% (n = 330,000); AID 488899, 2010;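 active = mean inhibition across replicates of 60% or more, whatever share of single replicates reaches that level; inconclusive = some that reach 60%, reason not given; inactive = mean inhibition across replicates below 60%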
# EWS-Fli inh – EWS/Fli-driven NR0B1 reporter inhibitors, primary screen, A673 cells, NR0B1 luciferase, luminescence, MLPCN library; AID 651661, 2012; inhibition, % at 12.6 µM; viability-normalised; actives 0.67% (n = 350,000);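 active = mean inhibition of at least 50% after viability correction, with every replicate also passing that limit; inconclusive = mean reaches 50% but only one of two replicates passes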;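 note: firefly luciferase signal divided by Alamar Blue viability fluorescence both relative to DMSO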
# LMP1 NFkB inh – EBV LMP1-driven NF-kappaB luciferase reporter inhibitors, primary screen, cell-based, luminescence, single point | inhibition, % at 12.5 µM | LMP1-induced NF-kappaB luciferase reporter cells | actives 0.69% (n = 350,000) | AID 504558, 2011; in the data active = inhibition above about 41%; inconclusive = no clear call, values can overlap the other calls
# Shn3 inh set2 – reduction of Shn3 3'UTR firefly luciferase signal, primary screen, Schnurri-3 inhibitor project, cell-based, Clone20 osteoblasts, set 2; Clone20 osteoblast Shn3 3'UTR firefly luciferase, 24 h; inhibition, % at 12.5 µM; actives 0.52% (n = 360,000);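 active = mean inhibition of at least 75% with every replicate also reaching 75%; inconclusive = mean inhibition at least 75% but some replicate below; inactive = mean inhibition below 75%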
# LGR2 antag – inhibitors of bursicon-induced LGR2 CRE-luciferase signal, primary screen, cell-based, HEK293, CRE-luciferase reporter, bursicon stimulation | bursicon-stimulated, 4 h | Drosophila bursicon receptor LGR2 (rickets) | AID 720647, 2013 | actives 0.35% (n = 380,000) | inhibition, % at 9.99 µM;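 active = drop in luminescence signal, shown as inhibition above about 50% in the replicate tests, limit read from the data, passing the limit was not always enough; inconclusive = probably only some replicates passing the limit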;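 note: agonist challenge used bursicon conditioned medium at about half maximal strength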
# PAX8 reporter – inhibitors of PAX8-driven TPO luciferase reporter, primary screen, RMG-I cells, single concentration. SteadyGlo, 24 h. inhibition, % at 12.6 µM. actives 1.2% (n = 360,000);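 active = mean replicate inhibition at least 60% with every replicate also reaching 60%; inconclusive = only one of the two criteria is met; inactive = mean below 60% and not all replicates reaching 60%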;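 note: luciferase light reporting Pax8 driven TPO promoter activity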
# A number is an active result; 0 = inactive; ? = inconclusive; - = no result shown. In the library only some 2.2% were active in any assay of this set; here they are far more common.
SMILES,TRPM1 prom inh,EWS-Fli inh,LMP1 NFkB inh,Shn3 inh set2,LGR2 antag,PAX8 reporter
O=C(/C=C/c1cccc(F)c1)OCC(=O)N1CCCc2ccccc21,0,0,0,0,0,0
C[C@@H]1CN([C@@H](C)CO)C(=O)Cc2cc(NS(=O)(=O)c3ccc(F)cc3)ccc2O[C@@H]1CN(C)C(=O)Nc1ccc2c(c1)OCO2,-,0,-,-,0,0
O=c1cc(C(Cl)(Cl)Cl)oc2c1ccc1ccccc12,69,-,0,0,-,98
NC(=O)c1ccsc1NC(=O)c1ccc([N+](=O)[O-])o1,67,58,0,0,0,89
CCOC(=O)c1c(CN2CCNCC2)nc2ccc(Cl)cc2c1-c1ccccc1,90,0,0,0,0,0
CCC(=O)N(C)C[C@@H]1Oc2cc(-c3cccc(OC)c3)ccc2S(=O)(=O)N([C@@H](C)CO)C[C@@H]1C,-,0,-,-,0,-
COc1ccc(OC)c2c1C(=O)C(Cl)=C(Cl)C2=O,88,0,0,-,90,100
Cc1csc(NC(=O)CSc2nc3[nH]c(=O)cc(O)c3s2)n1,87,0,0,0,0,0
NC(N)=NC(=O)c1nc(Cl)c(N)nc1N,0,0,0,0,0,0
Cc1ccc(-c2cc(C(=O)NCc3cnn(C)c3C)c3cc(Br)ccc3n2)cc1,0,-,0,0,-,0
CCN1CCN(c2nc(-c3cccs3)nc3ccccc23)CC1,0,0,0,0,0,134
COc1ccccc1-c1cc(C(F)(F)F)nc(S(=O)(=O)CCCC(=O)N2CCCCC2C)n1 (stereo unspecified),91,-,0,97,-,0
CC(C)NC(=O)N[C@H]1C=C[C@H](CC(=O)N2CCCCC2)O[C@H]1CO,-,0,-,-,0,0
CCCN1CCC(=NNc2ccc(S(N)(=O)=O)cc2[N+](=O)[O-])CC1,0,0,0,0,0,0
O=C(C[C@H]1CC[C@H](NS(=O)(=O)c2ccc(F)cc2)[C@H](CO)O1)NC1CCC1,-,0,-,-,0,0
CCc1ccc(Nc2n[n+](-c3ccccc3)c(-c3ccc(OCc4ccccc4)cc3)s2)cc1,0,0,0,0,0,0
O=C(NCc1nc2ccccc2[nH]1)c1ccc(Cl)c(S(=O)(=O)N2CCCC2)c1,0,-,0,0,-,-
C[C@H]1CN([C@@H](C)CO)C(=O)c2cc(-c3ccncc3)cnc2O[C@@H]1CN(C)C(=O)C1CC1,-,0,-,-,0,-
Cc1ccc2nc3sc(C(=O)N4CCOCC4)c(N)c3cc2c1,69,-,64,0,-,82
Cc1ccc(O)c(N=Nc2nccs2)c1,0,0,0,93,0,0
CCCC(=O)NC(c1ccc(C)cc1)c1ccc2cccnc2c1O (stereo unspecified),-,-,62.5,0,-,-
Cc1nc([N+](=O)[O-])c(Br)n1CC(=O)c1ccc(Cl)cc1,0,-,0,0,-,-
COc1cc2c3nnc(-c4ccc(F)cc4)c-3cn(Cc3ccc(F)cc3)c2cc1OC,73,0,0,0,0,0
NC(=O)c1cc(N2C(=O)C=CC2=O)ccc1Cl,0,-,0,94,-,-
CC(=O)Oc1ccccc1/C=C/c1ccc2ccccc2[n+]1C,0,0,0,0,0,0
SMILES,TRPM1 prom inh,EWS-Fli inh,LMP1 NFkB inh,Shn3 inh set2,LGR2 antag,PAX8 reporter
Cn1nnnc1Sc1ncnc2scc(-c3cccc(Br)c3)c12,84,?,78,0,0,91
Cc1onc(C(=O)Nc2ccc(OC(F)(F)F)cc2)c1[N+](=O)[O-],0,-,0,0,-,-
O=C(CCC(=O)c1ccccc1)NCCc1c[nH]c2ccccc12,0,0,0,0,0,122
COc1ccc(S(=O)(=O)Nc2ccc3c(c2)C(=O)N([C@@H](C)CO)C[C@@H](C)[C@H](CN(C)Cc2ccc(C(F)(F)F)cc2)OCCCC[C@H](C)O3)cc1,-,0,-,-,0,96
CCOC(=O)c1c(SC)n(-c2ccccc2)c(=S)n(-c2ccccc2)c1=O,0,0,0,0,0,0
COc1ccc(OC)c2c1sc(=NC(=O)C1CCCCC1)n2C,0,0,0,0,0,0
O=C(NCC[C@H]1CC[C@H](NS(=O)(=O)c2ccccc2)[C@@H](CO)O1)c1ccc2c(c1)OCO2,-,0,-,-,0,0
CC(OC(=O)c1ccc(S(C)(=O)=O)c([N+](=O)[O-])c1)C(=O)NC1C2CC3CC(C2)CC1C3 (stereo unspecified),-,0,-,98,0,106
O=C(C[C@@H]1CC[C@@H](NC(=O)CN2CCOCC2)[C@H](CO)O1)NCCc1ccccc1,-,0,-,-,0,0
COCC(=O)Nc1ccc2c(c1)[C@H]1C[C@H](CC(=O)NCCN3CCCCC3)O[C@H](CO)[C@H]1O2,-,0,-,-,0,0
COc1ccc(C)cc1NS(=O)(=O)c1ccc(-c2cnc(C3CC3)o2)cc1,68,0,0,90,0,99
CCC(=O)Nc1cccc(-c2cc3ccccc3oc2=O)c1,0,0,0,0,0,0
COCC(=O)N1CC2(C1)[C@@H](c1ccccc1)[C@@H](CO)N2Cc1ccccc1OC,-,0,-,-,0,0
Cc1ccc2nc(N/N=C/c3ccco3)cc(C)c2c1,0,0,0,0,0,0
CSc1nc2nccc(-c3ccc(Cl)cc3)n2n1,0,-,0,0,0,-
O=C(C[C@@H]1CC[C@H]2[C@@H](COC[C@H](O)CN2C(=O)Nc2cccc(Cl)c2)O1)NCc1ccccc1F,-,0,-,-,0,0
CC(C)Cc1nnc(NC(=O)CCS(=O)(=O)c2ccc(Cl)cc2)s1,0,-,0,0,0,71
NCC[C@H]1CC[C@@H](NC(=O)C2CCCC2)[C@H](CO)O1,-,0,-,-,0,0
Cc1c(CCC(=O)NCC(=O)NCC(=O)O)c(=O)oc2cc3oc4c(c3cc12)CCCC4,0,0,0,0,0,0
C[C@H](CO)N1C[C@H](C)[C@H](CN(C)C(=O)Nc2ccccc2F)Oc2cc(-c3ccc(C(=O)N(C)C)cc3)ccc2S1(=O)=O,-,0,-,-,0,0
CC(=O)Cn1nnc2sc3c(c2c1=O)CCC(C(C)(C)C)C3 (stereo unspecified),0,0,0,0,0,0

# Compound activity deposited in PubChem by Broad Institute.
